Among the test systems are DU-145 prostate; K-562 leukemia; MALME-3M melanoma; MDA-MB-231 breast; RXF 393 renal; SF-268 CNS; SF-295 CNS; SF-539 CNS; UACC-257 melanoma; M14 melanoma.
Holding throughout (assay): NCI-60 one-dose screen, 48 h (100 = growth as untreated, 0 = no growth, -100 = all killed)
Common to all, as to conditions: 10 µM unless noted

13 molecules from PubChem BioAssay (NCI) can be followed below.

About 83,000 compounds went through this panel and 20% of them were active in at least one assay; those are over-represented in the sample as a whole.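 A percent growth of 40 corresponds to 60% growth inhibition; 0 means no net growth; -100 means all cells died. Active threshold: below 10.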 Values without a mark were called inactive. The source made the active and inactive calls.

Consider `CN1CCC(=C(c2ccccc2)c2ccccc2)C(c2ccccc2)C1` (stereo not given), for which the growth was 104% in the assay on DU-145 prostate; 106% with K-562 leukemia; 104% with MALME-3M melanoma; 94.8% in the assay with MDA-MB-231 breast; 88% with RXF 393 renal; 97.8% in the assay with SF-268 CNS. Also, the growth with SF-295 CNS is 99.3%; in the assay with SF-539 CNS, 101%; with UACC-257 melanoma, 105%; in the assay on M14 melanoma, 112%.
As for `COc1ccc(C(C)=O)c(OC)c1`, the growth was 113% in the assay on DU-145 prostate; 118% in the assay with K-562 leukemia; 110% in the assay on MALME-3M melanoma; 102% with MDA-MB-231 breast; 117% in the assay with RXF 393 renal; 111% in the assay with SF-268 CNS. The growth in the assay with SF-295 CNS was 110%; in the assay on SF-539 CNS, 103%; in the assay with UACC-257 melanoma it was 97.8%; in the assay on M14 melanoma, 108%.
With `COc1cc2nc(-c3ccc(Cl)cc3)cc(OCCCN3CCCC3)c2cc1OC`, the growth is 41.7% with DU-145 prostate; 21.1% with K-562 leukemia; 50% with MALME-3M melanoma; 21.5% in the assay with MDA-MB-231 breast; 42.8% in the assay on RXF 393 renal; 54.5% in the assay with SF-268 CNS. Further, the growth was -17% (active) in the assay on SF-295 CNS, 42.6% in the assay with SF-539 CNS, 31.7% with UACC-257 melanoma and -29.7% (active) in the assay on M14 melanoma.
Turning to `CCCCCN1C=C/C(=C\C(=O)N(C)c2ccccc2Br)c2ccccc21`, the growth in the assay with DU-145 prostate was 109%; in the assay on K-562 leukemia it was 74.6%; with MALME-3M melanoma it was 91%; with MDA-MB-231 breast, 97.6%; with RXF 393 renal, 101%; in the assay with SF-268 CNS it was 96.4%. Moreover, the growth in the assay on SF-295 CNS was 95.1%; in the assay on SF-539 CNS it was 99.6%; in the assay on UACC-257 melanoma it was 93%; in the assay with M14 melanoma, 104%.
Regarding `N/C(=N\C(N)=N\c1nc2ccccc2s1)c1cccc(Cl)c1`, the growth with DU-145 prostate was 89.6%; with K-562 leukemia, 72.8%; in the assay on MALME-3M melanoma, 102%; in the assay on MDA-MB-231 breast, 73.7%; in the assay on RXF 393 renal, 115%; in the assay with SF-268 CNS, 83.6%. Further, the growth in the assay with SF-295 CNS was 12%; in the assay with SF-539 CNS, 99.2%; in the assay on UACC-257 melanoma it was 113%; in the assay with M14 melanoma it was 96.1%.
As for `O=C1Nc2cc(-c3ccc(NC(=O)c4ccccc4)cc3)ccc2/C1=C/c1ccc[nH]1`, the growth was 98.9% with DU-145 prostate; 95.1% in the assay on K-562 leukemia; 102% in the assay with MALME-3M melanoma; 90% in the assay on MDA-MB-231 breast; 111% in the assay on RXF 393 renal; 101% in the assay on SF-268 CNS. Further, the growth is 106% in the assay with SF-295 CNS, 98% in the assay with SF-539 CNS, 110% with UACC-257 melanoma and 105% in the assay on M14 melanoma.
On to `Nc1ccccc1NC(=O)c1ccc(-n2nc(-c3ccccc3)c3ccccc32)cc1`, for which the growth in the assay on DU-145 prostate was 87.2%; with K-562 leukemia, 43.7%; in the assay on MALME-3M melanoma, 68.9%; in the assay with MDA-MB-231 breast, 42.9%; in the assay on RXF 393 renal, 88.7%; with SF-268 CNS it was 68.2%. For the same molecule, the growth was 90.7% with SF-295 CNS, 48.8% in the assay on SF-539 CNS, 86.2% in the assay with UACC-257 melanoma and 88.9% in the assay with M14 melanoma.
For `C=C(C)[C@@H]1CC[C@]2(C(=O)N3CCN(C)CC3)CC[C@]3(C)[C@H](CC[C@@H]4[C@@]5(C)C/C(=C/c6cccnc6)C(=O)C(C)(C)[C@@H]5CC[C@]43C)[C@@H]12`, the growth in the assay with DU-145 prostate was 74%; in the assay with K-562 leukemia, 21.9%; with MALME-3M melanoma, 71.4%; with MDA-MB-231 breast, 74.9%; in the assay on RXF 393 renal, 52.2%; in the assay with SF-268 CNS, 72.7%. Further, the growth in the assay on SF-295 CNS is 87.3%; in the assay on SF-539 CNS, 74.5%; in the assay with UACC-257 melanoma, 66.6%; with M14 melanoma it was 69.5%.
With `O=C(CSc1nc2sc3c(c2c(=O)n1-c1ccc(Cl)cc1)CCCC3)Nc1nc(-c2cccc(Br)c2)cs1`, the growth with DU-145 prostate is 68.5%; with K-562 leukemia it was 95.8%; in the assay on MALME-3M melanoma, 95.3%; in the assay on MDA-MB-231 breast, 80.7%; with RXF 393 renal, 99.5%; in the assay on SF-268 CNS, 69.6%. The growth in the assay with SF-295 CNS is 42.4%; in the assay with SF-539 CNS, 97.3%; with UACC-257 melanoma, 99.3%; with M14 melanoma, 76.6%.
For `CCN(CC)CCOc1ccc(NC(=O)C(C(C)C)N2C(=O)/C(=C/c3ccc(Br)cc3)SC2=S)cc1` (stereo not given), the growth in the assay on DU-145 prostate was 73%; in the assay on K-562 leukemia it was -64.8% (active); in the assay with MALME-3M melanoma it was -34.4% (active); in the assay with MDA-MB-231 breast it was 50.7%; in the assay with RXF 393 renal it was 71.6%; with SF-268 CNS, 76.6%. Also, the growth with SF-295 CNS was 101%; in the assay with SF-539 CNS, 88.2%; with UACC-257 melanoma it was 93.5%; in the assay on M14 melanoma it was 75.8%.
`N#CC1C(C#N)C2c3ccccc3C=CN2C1C(=O)c1ccc(Br)cc1` (stereo not given): the growth in the assay with DU-145 prostate is 97.8%; in the assay with K-562 leukemia, 99.8%; with MALME-3M melanoma, 100%; in the assay on MDA-MB-231 breast, 92.2%; in the assay with RXF 393 renal, 105%; in the assay with SF-268 CNS, 95.1%. The growth is 96.8% in the assay on SF-295 CNS, 89.3% with SF-539 CNS, 103% in the assay with UACC-257 melanoma and 104% with M14 melanoma.
For `N#Cc1c(NCc2ccccc2I)sc2c1CCCCC2`, the growth in the assay on DU-145 prostate was 102%; with K-562 leukemia, 95.3%; in the assay on MALME-3M melanoma, 87.5%; in the assay on MDA-MB-231 breast, 85.4%; in the assay on RXF 393 renal, 93.6%; with SF-268 CNS, 93.7%. For the same molecule, the growth in the assay on SF-295 CNS was 97.3%; in the assay with SF-539 CNS, 97.3%; in the assay with UACC-257 melanoma, 93.7%; in the assay on M14 melanoma, 97.3%.
Take `COc1ccc(/C=C(\C#N)n2nc3cccc(F)c3n2)cc1`: the growth in the assay with DU-145 prostate was 103%; with K-562 leukemia it was 82.8%; with MALME-3M melanoma it was 100%; in the assay with MDA-MB-231 breast, 112%; in the assay on RXF 393 renal, 104%; in the assay with SF-268 CNS, 104%. Moreover, the growth with SF-295 CNS is 99.9%; in the assay with SF-539 CNS, 101%; in the assay on UACC-257 melanoma, 95.5%; in the assay on M14 melanoma, 105%.
